Outcome and AC50 data for 30 compounds are collected here from PubChem BioAssay (EPA / NIEHS).

SMILES strings stand for the structures. Calls of active or inactive are those of the source. The calls were made as follows: active = hit-call score of the fitted dose curve at least 0.9, where 1 is the maximum; inactive = score below 0.9.

What is called AC50 is the concentration giving half of the maximal activity seen.

Chain of Bile acid receptor (Homo sapiens) (Q96RI1 whole entry, looked up): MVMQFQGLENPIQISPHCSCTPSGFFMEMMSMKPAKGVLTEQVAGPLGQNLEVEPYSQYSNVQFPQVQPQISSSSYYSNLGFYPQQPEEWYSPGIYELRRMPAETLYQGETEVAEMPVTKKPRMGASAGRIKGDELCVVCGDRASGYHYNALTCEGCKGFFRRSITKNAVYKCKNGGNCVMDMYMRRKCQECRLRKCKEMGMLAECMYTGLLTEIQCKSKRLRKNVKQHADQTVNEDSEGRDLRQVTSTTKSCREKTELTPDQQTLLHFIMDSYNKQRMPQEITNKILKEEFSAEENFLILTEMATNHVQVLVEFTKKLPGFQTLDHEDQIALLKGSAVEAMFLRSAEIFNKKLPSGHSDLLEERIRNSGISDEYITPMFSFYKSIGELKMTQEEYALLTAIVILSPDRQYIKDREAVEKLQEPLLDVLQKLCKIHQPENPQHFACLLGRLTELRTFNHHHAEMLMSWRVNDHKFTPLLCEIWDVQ

The first assay addresses Bile acid receptor (Homo sapiens) (UniProt Q96RI1). As to the kind of experiment: ATG_IR1_CIS: Attagene CIS-FACTORIAL HepG2 Assay for human Nuclear Receptor Subfamily 1 Group H Member 4 (NR1H4), IR1 submotif (AID 2282946). Particulars: IR1 reporter transcription, actives raise or lower the signal. In outline:
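Readout: reporter transcript levels by RT-PCR with fluorescent capillary electrophoresis, from HepG2 cells transiently transfected with multiplexed cis-regulated reporters and dosed 24 h. Gain- or loss-of-signal fitted versus DMSO negative control.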
`CCCCN(CCCC)CCCC`: the result was inactive.
Still for that read-out and setting: to `Cc1nc(C)nc(N2C[C@@H](C)N(c3ccnc([C@@H](C)O)n3)[C@@H](C)C2)n1` belongs “inactive”; to `CC(=O)OCCOCCOCCOC(C)=O`, “inactive”.
On the same count and under the same terms, for `Cc1ccc(Cl)cc1` the value was “inactive”.
Same read-out and setting: to `C[Si]1(C)O[Si](C)(C)O[Si](C)(C)O[Si](C)(C)O1` belongs “inactive”.
For the compound `Oc1ccc2ccccc2c1N=Nc1ccccc1`, the result was inactive.
For `NS(=O)(=O)c1cc2c(cc1Cl)NCNS2(=O)=O`, the AC50 is 3.7 µM (active).
As for `Cc1ccccc1Cl`, the result was inactive.
The same measure, in the same setting: to `CCOC(=O)C(C)(C)Oc1ccc(Cl)cc1` belongs “inactive”.
Regarding `CCc1c(C(=O)NN2CCCCC2)nn(-c2ccc(Cl)cc2Cl)c1-c1ccc(Br)cc1`, the AC50 is 2.4 µM (active).
Take `O=C(O)CCCCC(=O)O`: the call was inactive.
On the same count and under the same terms, for `CCCCCCCCCCCC(=O)OC` the value was “inactive”.

System in the next assay: not listed separately
In words: ATG_GRE_CIS: Attagene CIS-FACTORIAL HepG2 Assay for human Glucocorticoid Response Elements (GRE) (AID 2282947). The note with it: HepG2 GRE cis-reporter, Attagene multiplex mRNA; actives raise or lower the signal. In outline: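 HepG2, transient cis-reporter transfection, 24 h. Reporter mRNA: RT-PCR then CE, fluorescence. Fit both directions vs DMSO.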
On to `Nc1ccc2c(c1)C(=O)c1ccccc1C2=O`, for which the result was inactive.
On the same count and under the same terms, for `CC(=O)C(C)=CC1C(C)=CCCC1(C)C` (configuration not stated) the value was “inactive”; for `CCCCN(CCCC)CCCC`, “inactive”.
On the same count and under the same terms, for `Cc1nc(C)nc(N2C[C@@H](C)N(c3ccnc([C@@H](C)O)n3)[C@@H](C)C2)n1` the value was “inactive”; for `CCOC(=O)CCC(=O)OCC`, “inactive”; for `CC(=O)Oc1ccccc1C(=O)O`, “inactive”.
For `CC(=O)OC/C=C(\C)CCC=C(C)C`, the result was inactive.
Turning to `CC(C)c1ccc(C(=O)N=C(N)N)cc1S(C)(=O)=O`, the compound was classed as inactive.
Still for that read-out and setting: to `Cc1ccc(Cl)cc1` belongs “inactive”.
Turning to `COc1cccc2c1C(=O)c1c(O)c3c(c(O)c1C2=O)C[C@@](O)(C(=O)CO)C[C@@H]3O[C@H]1C[C@H](N)[C@H](O)[C@H](C)O1`, the AC50 was 0.942 µM (active).
On to `NS(=O)(=O)c1cc2c(cc1Cl)NCNS2(=O)=O`, for which the compound was called inactive.
Same read-out and setting: for `Cc1ccccc1Cl` the value was “inactive”; for `COc1ccc2c(c1)c(CC(=O)O)c(C)n2C(=O)c1ccc(Cl)cc1`, “inactive”; for `Cc1cccc(Nc2cc(Cl)nc(SCC(=O)O)n2)c1C`, “inactive”.
The same measure, in the same setting: for `CCOC(=O)C(C)(C)Oc1ccc(Cl)cc1` the value was “inactive”; for `CCCCOC(=O)CCCCCCCCC(=O)OCCCC`, “inactive”.
The same measure, in the same setting: for `Oc1ccc2c(c1)OC[C@@H](N1CCC(O)(c3ccc(F)cc3)CC1)[C@H]2O` the value was “inactive”; for `O=C(O)CCCCC(=O)O`, “inactive”; for `CCCCCCCCCCCC(=O)OC`, “inactive”.
Regarding `O=C(N[C@@H](Cc1ccccc1)[C@@H](O)C(=O)N1C[C@@H](O)[C@@H](O)C1)c1cc2cc(Cl)ccc2[nH]1`, the compound was classed as inactive.

System in a further assay: not listed separately
In words: ATG_ISRE_CIS: Attagene CIS-FACTORIAL HepG2 Assay for human Interferon Regulatory Factor 1 (IRF1) binding to an Interferon-Stimulated Response Element (ISRE) (AID 2282948). The note with it: HepG2 ISRE cis-reporter (Attagene), mRNA transcription readout; actives raise or lower the signal. In a few lines: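 Read-out: fluorescent RT-PCR products resolved by capillary electrophoresis, reporting endogenous transcription factor activity via ISRE-driven reporter mRNA in transfected HepG2 cells dosed for 24 h; gain or loss fitted relative to DMSO.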
Turning to `Nc1ccc2c(c1)C(=O)c1ccccc1C2=O`, the call was inactive.
Still for that read-out and setting: for `CC(=O)C(C)=CC1C(C)=CCCC1(C)C` (configuration not stated) the value was “inactive”.
Still for that read-out and setting: to `CCCCCCC(=O)OCC` belongs “inactive”.
Same read-out and setting: for `CCCCN(CCCC)CCCC` the value was “inactive”.
Take `Cc1nc(C)nc(N2C[C@@H](C)N(c3ccnc([C@@H](C)O)n3)[C@@H](C)C2)n1`: the outcome was inactive.
On the same count and under the same terms, to `CC(=O)OCCOCCOCCOC(C)=O` belongs “inactive”; to `CCOC(=O)CCC(=O)OCC`, “inactive”.
For `CC(=O)Oc1ccccc1C(=O)O`, the result was inactive.
The same measure, in the same setting: to `CC(=O)OC/C=C(\C)CCC=C(C)C` belongs “inactive”; to `CC(C)c1ccc(C(=O)N=C(N)N)cc1S(C)(=O)=O`, “inactive”; to `Cc1ccc(Cl)cc1`, “inactive”.
On the same count and under the same terms, for `C[Si]1(C)O[Si](C)(C)O[Si](C)(C)O[Si](C)(C)O1` the value was “inactive”; for `C=CCc1ccc(O)c(OC)c1`, “inactive”.
With `COc1cccc2c1C(=O)c1c(O)c3c(c(O)c1C2=O)C[C@@](O)(C(=O)CO)C[C@@H]3O[C@H]1C[C@H](N)[C@H](O)[C@H](C)O1`, the AC50 was 1.63 µM (active).
On to `Cc1cccc(C)c1O`, for which the outcome was inactive.
Same read-out and setting: for `CCCCCC(=O)O` the value was “inactive”; for `Oc1ccc2ccccc2c1N=Nc1ccccc1`, “inactive”.
Still for that read-out and setting: for `NS(=O)(=O)c1cc2c(cc1Cl)NCNS2(=O)=O` the value was “inactive”.
The same measure, in the same setting: for `Cc1ccccc1Cl` the value was “inactive”; for `COc1ccc2c(c1)c(CC(=O)O)c(C)n2C(=O)c1ccc(Cl)cc1`, “inactive”; for `Cc1cccc(Nc2cc(Cl)nc(SCC(=O)O)n2)c1C`, “inactive”.
Take `CCOC(=O)C(C)(C)Oc1ccc(Cl)cc1`: the call was inactive.
On the same count and under the same terms, for `CCCCOC(=O)CCCCCCCCC(=O)OCCCC` the value was “inactive”.
For the compound `CCc1c(C(=O)NN2CCCCC2)nn(-c2ccc(Cl)cc2Cl)c1-c1ccc(Br)cc1`, the AC50 was 3.67 µM (active).
As for `Oc1ccc2c(c1)OC[C@@H](N1CCC(O)(c3ccc(F)cc3)CC1)[C@H]2O`, the call was inactive.
Same read-out and setting: to `O=C(O)CCCCC(=O)O` belongs “inactive”; to `CCCCCCCCCCCCCCCCCC(=O)O`, “inactive”.
Regarding `CCCCCCCCCCCC(=O)OC`, the outcome was inactive.
Same read-out and setting: to `O=C(N[C@@H](Cc1ccccc1)[C@@H](O)C(=O)N1C[C@@H](O)[C@@H](O)C1)c1cc2cc(Cl)ccc2[nH]1` belongs “inactive”.
Take `CCCCCCCC=O`: the call was inactive.

System in a further assay: not listed separately
As to the kind of experiment: ATG_M_32_CIS: Attagene CIS-FACTORIAL HepG2 Assay for M32 Transcription Factor (Internal Marker) (AID 2282949).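 Also: background control marker of the multiplexed CIS panel rather than a real target.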 Particulars: HepG2 Attagene cis-factorial M32 reporter, mRNA; actives raise or lower the signal. In a few lines: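 Using DMSO as baseline, bidirectional curve fits were applied to reporter mRNA signals. These came from transiently transfected HepG2 cells exposed for 24 h, with RNA analysed by RT-PCR, FAM primer extension, HpaI digestion and CE.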
For `Nc1ccc2c(c1)C(=O)c1ccccc1C2=O`, the compound was called inactive.
The same measure, in the same setting: to `CC(=O)C(C)=CC1C(C)=CCCC1(C)C` (configuration not stated) belongs “inactive”.
In the case of `CCCCCCC(=O)OCC`, the call was inactive.
Still for that read-out and setting: for `CCCCN(CCCC)CCCC` the value was “inactive”.
In the case of `Cc1nc(C)nc(N2C[C@@H](C)N(c3ccnc([C@@H](C)O)n3)[C@@H](C)C2)n1`, the call was inactive.
`CC(=O)OCCOCCOCCOC(C)=O`: the compound was called inactive.
As for `CCOC(=O)CCC(=O)OCC`, the compound was called inactive.
Same read-out and setting: for `CC(=O)Oc1ccccc1C(=O)O` the value was “inactive”; for `CC(=O)OC/C=C(\C)CCC=C(C)C`, “inactive”.
The same measure, in the same setting: to `CC(C)c1ccc(C(=O)N=C(N)N)cc1S(C)(=O)=O` belongs “inactive”; to `Cc1ccc(Cl)cc1`, “inactive”; to `C[Si]1(C)O[Si](C)(C)O[Si](C)(C)O[Si](C)(C)O1`, “inactive”.
Regarding `C=CCc1ccc(O)c(OC)c1`, the outcome was inactive.
`COc1cccc2c1C(=O)c1c(O)c3c(c(O)c1C2=O)C[C@@](O)(C(=O)CO)C[C@@H]3O[C@H]1C[C@H](N)[C@H](O)[C@H](C)O1`: the result was inactive.
The same measure, in the same setting: to `Cc1cccc(C)c1O` belongs “inactive”; to `CCCCCC(=O)O`, “inactive”.
The same measure, in the same setting: to `Oc1ccc2ccccc2c1N=Nc1ccccc1` belongs “inactive”.
On the same count and under the same terms, to `NS(=O)(=O)c1cc2c(cc1Cl)NCNS2(=O)=O` belongs “inactive”; to `Cc1ccccc1Cl`, “inactive”.
With `COc1ccc2c(c1)c(CC(=O)O)c(C)n2C(=O)c1ccc(Cl)cc1`, the outcome was inactive.
Consider `Cc1cccc(Nc2cc(Cl)nc(SCC(=O)O)n2)c1C`, for which the compound was called inactive.
Still for that read-out and setting: for `CCOC(=O)C(C)(C)Oc1ccc(Cl)cc1` the value was “inactive”; for `CCCCOC(=O)CCCCCCCCC(=O)OCCCC`, “inactive”.
Consider `CCc1c(C(=O)NN2CCCCC2)nn(-c2ccc(Cl)cc2Cl)c1-c1ccc(Br)cc1`, for which the compound was called inactive.
The same measure, in the same setting: to `Oc1ccc2c(c1)OC[C@@H](N1CCC(O)(c3ccc(F)cc3)CC1)[C@H]2O` belongs “inactive”.
As to `O=C(O)CCCCC(=O)O`, the call was inactive.
On the same count and under the same terms, to `CCCCCCCCCCCCCCCCCC(=O)O` belongs “inactive”.
Still for that read-out and setting: for `CCCCCCCCCCCC(=O)OC` the value was “inactive”; for `O=C(N[C@@H](Cc1ccccc1)[C@@H](O)C(=O)N1C[C@@H](O)[C@@H](O)C1)c1cc2cc(Cl)ccc2[nH]1`, “inactive”; for `CCCCCCCC=O`, “inactive”.
